# Laboratory results reported in PubChem BioAssay AID777 (Sanford-Burnham Center for Chemical Genomics, 2007).
# The whole screen tested about 96,000 compounds, of which about 19,000 (20%) were called active.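 Rule for the calls: active = blocking of liver enzyme CYP2C9 beyond about 50% at 5 µM (limit read from the data); inactive = the rest.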 The list is a sample of the results.
# Biological target: Cytochrome P450 2C9 (Homo sapiens) (UniProt P11712)
# Assay: blockers of cytochrome P450 2C9 activity – biochemical, luminescence, ADME assay, primary screen (AID 777)
# Conditions: CYP2C9 Supersomes, luciferin-H conversion, at 5 µM, hits give high values
# Cytochrome P450 2C9 (Homo sapiens), sequence (P11712 whole entry, looked up): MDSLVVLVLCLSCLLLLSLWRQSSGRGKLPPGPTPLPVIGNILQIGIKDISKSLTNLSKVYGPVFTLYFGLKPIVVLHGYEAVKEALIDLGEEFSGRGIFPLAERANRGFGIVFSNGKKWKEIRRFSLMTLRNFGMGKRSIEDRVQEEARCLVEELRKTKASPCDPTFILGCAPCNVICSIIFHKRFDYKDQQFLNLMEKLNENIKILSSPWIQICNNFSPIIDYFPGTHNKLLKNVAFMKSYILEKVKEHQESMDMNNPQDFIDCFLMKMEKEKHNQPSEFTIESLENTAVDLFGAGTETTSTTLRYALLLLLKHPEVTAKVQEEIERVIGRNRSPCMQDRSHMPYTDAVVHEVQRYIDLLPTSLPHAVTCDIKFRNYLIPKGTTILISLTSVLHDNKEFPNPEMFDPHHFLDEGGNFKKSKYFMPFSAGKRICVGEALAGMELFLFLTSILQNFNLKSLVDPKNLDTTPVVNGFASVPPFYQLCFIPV
row,Structure (SMILES),inhibition
1,O=C(C1=C(O)C(=O)N(Cc2ccccc2)C1c1ccco1)c1ccco1 (stereo not drawn),24% (inactive)
2,COc1ccc(C(=O)Nc2nc(-c3ccc(S(=O)(=O)N4CCOCC4)cc3)cs2)cc1,62.5% (active)
3,COc1ccc(OCC(=O)N2CCOCC2)cc1,17.3% (inactive)
4,Cn1c(=O)n(CCc2ccccc2)c(=O)c2c1nc1n2CCCN1c1ccccc1,14.3% (inactive)
5,Cc1cc(C)c(C#N)c(SCc2[nH]nc3c2C(c2ccccc2)C(C#N)=C(N)O3)n1 (stereo not drawn),18.4% (inactive)
6,N#Cc1c(N)nc2c3c(sc(=N)c2c1N)NC(=O)CC3c1ccccc1Cl (stereo not drawn),8.6% (inactive)
7,O=C(CN1CCOCC1)Nc1cc(Cl)ccc1Cl,-138% (inactive)
8,O=C(NCCN1CCN(Cc2ccccc2)CC1)c1cc2c(=O)[nH]c3ccccc3c2s1,31% (inactive)
9,Cc1ccc(-c2nc3ccccc3[nH]2)cc1N,40.6% (inactive)
10,Cc1ccc(C(=O)NC2CCN(C(=O)N3CCOCC3)CC2)cc1,-6.4% (inactive)
11,N/C(=N\OC(=O)Nc1ccc(Cl)c(Cl)c1)c1ncc(C(F)(F)F)cc1Cl,-6.7% (inactive)
12,CC(=O)Nc1ccc(S(=O)(=O)N2CCSCC2)cc1,14% (inactive)
13,Cc1ccc(C2(C(F)(F)F)N=C3Sc4cc(C)cc(C)c4N3C(=O)N2)cc1 (stereo not drawn),65.5% (active)
14,CCOC(=O)C1Sc2[nH]c(=O)sc2C(c2ccc(Cl)cc2)C1C(=O)OCC (stereo not drawn),5.6% (inactive)
15,O=C(CCc1ccc(S(=O)(=O)N2CCOCC2)cc1)Nc1ccc2ccccc2c1,55.3% (active)
16,CC(=O)Nc1cccc(NC(=O)c2c(-c3ccccc3)noc2C)c1,74.3% (active)
17,Cc1cc(Cl)c(S(=O)(=O)Nc2ccc3c(c2)OCCO3)cc1OCC(N)=O,19.9% (inactive)
18,CN(C)C(CNC(=O)CCCOc1ccccc1)c1ccco1 (stereo not drawn),51.7% (active)
19,CCc1c(O)nc(SCC(=O)Nc2ccccc2)n(C(C)CC)c1=O (stereo not drawn),11.7% (inactive)
20,CCOc1nc(-c2ccc(OC)cc2)ccc1-c1noc(-c2cc(OC)c(OC)c(OC)c2)n1,8.3% (inactive)
21,O=C(CCSCCc1ccccn1)Nc1nccs1,81% (active)
22,CCCOc1ccc(NC(=O)C2CCCNC2=O)cc1 (stereo not drawn),1.9% (inactive)
23,COc1cc(OC)cc(C(=O)NC(=S)N2CCN(c3ccc(C(F)(F)F)cc3[N+](=O)[O-])CC2)c1,13.9% (inactive)
24,CCOC(=O)c1ccc2c(c1)nc(SCC(=O)NC(C)C)n2CC,62.3% (active)
25,Cc1noc(NS(=O)(=O)c2ccc(NC(=O)C34CCC(CC3)C4)cc2)c1C,0.8% (inactive)
26,Nn1c(SCC(=O)NC(=O)NC2CCCC2)nnc1-c1ccccc1F,44% (inactive)

row,Structure (SMILES),inhibition
1,O=C(NC1CCCCC1)N1CCc2[nH]c3ccccc3c2C1,27.9% (inactive)
2,O=C(Nc1ccccc1)c1ccccc1NC(=O)C(F)(F)F,74.8% (active)
3,CCOC(=O)Nc1ccc(S(=O)(=O)N(C)C(C)C)cc1,32% (inactive)
4,Cc1ccc(CS(=O)(=O)CCC(=O)NC2CC2)cc1,-3.7% (inactive)
5,CCn1c(SCC(=O)Nc2nccs2)nnc1-c1ccncc1,28% (inactive)
6,COc1ccc(Nc2nc(=O)[nH]nc2C)cc1,1.9% (inactive)
7,C/C(=N\NS(=O)(=O)c1cccc([N+](=O)[O-])c1)c1cc2ccccc2o1,91.4% (active)
8,FC(F)(F)c1cnc(Oc2ccccc2-c2nnc(-c3ccc(Cl)cc3)o2)c(Cl)c1,81.1% (active)
9,CN(CC#CCC(c1ccccc1)c1ccccc1)C(C)(C)C,25.6% (inactive)
10,Cc1ccccc1NC(=O)c1ccccc1,0.6% (inactive)
11,N#Cc1c2c(c(-c3ccccc3)[nH]c1=O)CCCC2,-12.7% (inactive)
12,CCOc1ccc(OCC)c(NC(=O)C2CCN(S(=O)(=O)c3c(C)noc3C)CC2)c1,48.4% (inactive)
13,Cc1nc2c(C(=O)NCc3ccc4c(c3)OCO4)c[nH]n2c(=O)c1Cc1ccccc1F,93.4% (active)
14,CC1CCCCC1NC(=O)CCS(=O)(=O)c1cccc2nonc12 (stereo not drawn),7.9% (inactive)
15,Cc1ccc(/C=N\n2c(-c3ccccc3)n[nH]c2=S)s1,13.6% (inactive)
16,Cc1cc(-n2nc(C)cc2C)n2nc(C)c(-c3ccccc3)c2n1,25.1% (inactive)
17,CCCc1cc(=O)oc2c(C)c(O)c(CN3CCCCC3)cc12,69.5% (active)
18,Nc1ccc(C(=O)OCC(=O)NC2CCCc3ccccc32)cc1[N+](=O)[O-] (stereo not drawn),-4.1% (inactive)
19,Cn1c(=O)[nH]c(=O)c2c1nc(Br)n2CCCCSc1nc2ccccc2o1,67.6% (active)
20,CCN(Cc1ccccc1)C(=O)CSc1nc(C)cc2c1C(=O)OC2,-130% (inactive)
21,O=S(=O)(O)CCN1CCOCC1,1.4% (inactive)
22,COc1ccc(C(CC(=O)O)NC(=O)Cc2ccccc2)cc1 (stereo not drawn),-10.6% (inactive)
23,O=C1CCC(Cc2ccccc2)N1 (stereo not drawn),2% (inactive)
24,OCCCN1c2ccccc2Nc2nnc(-c3ccccc3)cc21,46.3% (inactive)
25,CCOc1nc(OCC)nc(-n2cc(-c3ccccc3)nn2)n1,15.3% (inactive)
26,Cc1ccc(Cn2ccc(NC(=O)C3C4CCC(C4)C3C(=O)O)n2)cc1 (stereo not drawn),13% (inactive)

row,Structure (SMILES),inhibition
1,Cc1nnc(SCC(=O)NC2CCCC2)s1,11.5% (inactive)
2,O=C(NC1CCc2ccccc21)C12CN(Cc3ccccc3)CC1C(c1cccc([N+](=O)[O-])c1)=NO2 (stereo not drawn),42.7% (inactive)
3,CC1(C)SC2c3ccccc3C(=O)N2[C@@H]1C(=O)NCc1ccco1 (stereo partly drawn),57.9% (active)
4,Cn1c(=NC(=O)c2ccco2)sc2cccc(F)c21,1% (inactive)
5,O=C(Nc1cccn(Cc2c(Cl)cccc2Cl)c1=O)c1ccc(Cl)cc1,71.8% (active)
6,Cn1c2c(c(=O)n(C)c1=O)C(c1cccc([N+](=O)[O-])c1)Nc1ccccc1O2 (stereo not drawn),50.4% (active)
7,O=C(CC1OC(=O)c2ccccc21)NC1CCCCC1 (stereo not drawn),-99.1% (inactive)
8,C=CCNC(=O)c1csc(-c2ccccc2)n1,35.2% (inactive)
9,COc1ccc(C(CNC(=O)c2cccnc2SC)N2CCOCC2)cc1 (stereo not drawn),6.9% (inactive)
10,COc1ccc(/C(O)=C2/C(=O)C(=O)N(CC3CCCO3)C2c2ccc(OC)c(OC)c2)cc1 (stereo not drawn),35.9% (inactive)
11,CCC(=O)Nc1ccccc1N1CCN(S(C)(=O)=O)CC1,-0.9% (inactive)
12,COc1ccccc1N1CC(O)=C(c2nc3ccccc3s2)C1=N,26.8% (inactive)
13,CCOC(=O)N1CCC(N(CCOC)C(=O)Nc2ccc(C)c(C)c2)CC1,-10.6% (inactive)
14,CCOC(=O)C1CCN(C(=O)COc2cc(C)c(Br)c(C)c2)CC1,15.8% (inactive)
15,O=S(=O)(c1cccs1)N1CCc2ccccc2C1,-206% (inactive)
16,COc1ccc(Cc2nnc(NS(=O)(=O)Cc3ccccc3)s2)cc1,60.3% (active)
17,CSc1nnc2c(n1)OC(c1ccsc1)N(C(C)=O)c1ccccc1-2 (stereo not drawn),10% (inactive)
18,CCC(C)NC(=O)C1CCC(=O)N1Cc1ccc(C)cc1 (stereo not drawn),3.2% (inactive)
19,Cc1nn(-c2ccccc2)c2c1C(=O)NC(=O)C(C)(C)C2,14.9% (inactive)
20,CC(C)Nc1ncnc2c1nnn2Cc1ccccc1,-0.4% (inactive)
21,COc1ccc(-c2cc(C)nc3nc(N)nn23)cc1,-29.3% (inactive)
22,O=C(Cn1nc(C(F)(F)F)c2c1CCC2)NCc1ccc(F)cc1,-216% (inactive)
23,COc1cccc(NC(=O)C(C)Oc2ccccc2)c1 (stereo not drawn),56.1% (active)
24,CNC(=O)c1ccc2nc(NC(C)=O)sc2c1,21.5% (inactive)
25,O=[N+]([O-])c1ccccc1NCc1ccc(Cl)cc1,18% (inactive)
26,COc1cc(CNCc2cccs2)cc(Br)c1OC,8.7% (inactive)

row,Structure (SMILES),inhibition
1,CCCCN(CC)CCNC(=O)c1[nH]c(C)c(C(C)=O)c1C,-14.6% (inactive)
2,O=S(=O)(NCc1ccccn1)c1ccc(Br)s1,-3.5% (inactive)
3,CC(C)(C)c1cc(C(=O)NCc2cccnc2)ccn1,12.2% (inactive)
4,COc1ccc(Br)cc1CN1CCN(C(=O)c2cccc(OC)c2OC)CC1,52.9% (active)
5,CCC12CN3CC(CC)(CN(C1)C31C(=O)N(C)c3ccc(C)cc31)C2=O (stereo not drawn),3.6% (inactive)
6,CC1CCC(NC(=O)c2ccc(N3CCCC3=O)cc2)CC1 (stereo not drawn),5.2% (inactive)
7,CCc1nc(C)cn1S(=O)(=O)c1cc(OC)c(C)cc1C,7.6% (inactive)
8,CCOc1cc2c(cc1OCC)C(C(=O)O)C(c1ccc(OC)c(O)c1)N(C)C2=O (stereo not drawn),-10% (inactive)
9,O=c1/c(=C/c2ccc(CNS(=O)(=O)c3ccccc3)o2)sc2n1CCN=2,71.2% (active)
10,S=c1nccc(-c2cc(Cl)sc2Cl)[nH]1,-6.6% (inactive)
11,Cc1ccc2nc(NC(=O)C3CCN(S(=O)(=O)c4ccc5c(c4)oc(=O)n5C)CC3)sc2c1,-47.7% (inactive)
12,Cc1cccc(NC(=O)N(Cc2cc3cc(C)cc(C)c3[nH]c2=O)CC2COCCO2)c1 (stereo not drawn),85.5% (active)
13,CCOc1ccc(NC(=O)Nc2ccc(N(C)C(C)=O)cc2)cc1,-6.3% (inactive)
14,CCCc1[nH]nc2c1C(c1ccc(Br)s1)C(C#N)=C(N)O2 (stereo not drawn),33% (inactive)
15,CCOC(=O)Cc1csc(NC(=O)CSc2nc(C)cc(=O)[nH]2)n1,23.2% (inactive)
16,Nc1nc2n(n1)C(c1ccco1)CC(c1ccc(Cl)c(Cl)c1)N2 (stereo not drawn),50% (active)
17,N=c1oc2ccccc2cc1C(=O)N/N=C/c1ccccc1,27.9% (inactive)
18,COc1ccc(C2SCCN2S(=O)(=O)c2ccccc2)cc1OC (stereo not drawn),-107% (inactive)
19,CC1(C)Cc2ccccc2-c2nc(CN3CCOCC3)[nH]c(=O)c21,15.5% (inactive)
20,CCN(c1ccccc1)S(=O)(=O)c1ccc(C(=O)Nc2nccs2)cc1,23.3% (inactive)
21,CCOC(=O)Cn1c(-c2cccnc2Cl)nc2ccccc21,10.6% (inactive)
22,CC(=O)Oc1ccc(C(C)=O)c2c1OCCO2,-9.3% (inactive)
23,CCOC(=O)/C(C#N)=C/c1ccc(OCC(=O)Nc2ccccc2)c(OC)c1,14.7% (inactive)
24,C=CCn1c(COc2ccccc2F)nnc1SCC(=O)N1CC(=O)Nc2ccccc21,12.5% (inactive)
25,CN1C(=O)c2ccc(NC(=O)c3c(F)c(F)c(F)c(F)c3F)cc2C1=O,-24% (inactive)
